Assay outcomes: PubChem, National Center for Advancing Translational Sciences (NCATS)
A selection: hits, their analogues and other compounds. The true share with any hit is near 5.8%.
SW480 rereplic: inducers of DNA re-replication in SW480 colon cancer cells. AID 624297. Potency, µM (series often up to 46.1 µM), without a hit: at the highest dose re-replication activation, actives largely listed as activators. SW480 DNA re-replication, Hoechst DNA content imaging, 48 h. actives 1.8% (n = 340,000); further: % of control where 0% means no effect; nearly all actives have a fitted effect of over 55% in size
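Hoechst fluorescence of nuclei (405 nm excitation, 500-530 nm emission) measured by plate-scanning imager after 48 hr compound exposure at 37 C; re-replication scored as increased number of nuclei with elevated intensity.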
12-LOX inh: inhibitors of human 12S-lipoxygenase ALOX12. purified 12hLO, xylenol orange hydroperoxide absorbance. Potency, µM (doses to about 108 µM), for the others: at the highest dose activity change, negative = inhibition, usual class: inhibitors. actives 1.1% (n = 580,000). AID 1671190; further: on the % scale 0 is the no-effect control and ±100 the full control effect
Target sequence (P18054 whole entry, looked up): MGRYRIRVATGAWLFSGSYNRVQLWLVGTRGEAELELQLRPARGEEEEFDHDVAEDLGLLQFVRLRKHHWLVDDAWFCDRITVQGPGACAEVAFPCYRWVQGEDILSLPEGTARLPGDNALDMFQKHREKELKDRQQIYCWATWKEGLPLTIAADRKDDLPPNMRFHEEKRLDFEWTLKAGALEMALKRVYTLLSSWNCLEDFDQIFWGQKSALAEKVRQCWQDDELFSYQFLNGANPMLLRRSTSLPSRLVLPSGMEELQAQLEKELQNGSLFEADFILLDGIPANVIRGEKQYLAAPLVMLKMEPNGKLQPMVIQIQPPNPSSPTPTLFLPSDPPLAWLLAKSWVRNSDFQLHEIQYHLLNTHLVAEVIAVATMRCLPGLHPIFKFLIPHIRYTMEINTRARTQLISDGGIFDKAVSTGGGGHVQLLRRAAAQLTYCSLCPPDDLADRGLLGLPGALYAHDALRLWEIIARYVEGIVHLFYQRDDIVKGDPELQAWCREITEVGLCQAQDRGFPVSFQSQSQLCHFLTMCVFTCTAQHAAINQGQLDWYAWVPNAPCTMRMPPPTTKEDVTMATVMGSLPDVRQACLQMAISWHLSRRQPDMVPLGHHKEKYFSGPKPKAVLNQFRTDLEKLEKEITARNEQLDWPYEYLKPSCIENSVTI
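Hydroperoxide product was detected by ferrous iron/xylenol orange as the 573 to 405 nm absorbance ratio. Arachidonic acid at 40 uM (final) was turned over for 30 min at room temperature by 150 nM human 12hLO, pH 7.0 Hepes buffer, after 15 min compound preincubation.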
KB-3-1 tox: KB-3-1 parental cell cytotoxicity; KB-3-1 viability, CellTiter-Glo ATP luminescence, 72 h; Potency, µM (doses to about 46.1 µM), usual class: cytotoxic; actives 1.4% (n = 400,000); AID 1347075; further: on the % scale 0 is the no-effect control and ±100 the full control effect; nearly all actives have a fitted effect of over 60% in size
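KB-3-1 parental drug-naive adenocarcinoma cells in DMEM/10% FBS, incubated 72 h at 37 C with pin-transferred compounds across a concentration series. Viability by CellTiter-Glo luminescence; concentration-response curves fitted after normalization.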
MCF10A rerep: DNA re-replication induction in MCF 10a cells; actives 2.9% (n = 350,000); AID 624296; MCF 10A DNA re-replication, Hoechst nuclear intensity, 48 h; Potency, µM (top dose mostly 46.1 µM), without a hit: top-dose activity, positive = re-replication, actives largely listed as activators; further: % of control where 0% means no effect; nearly all actives have a fitted effect of over 50% in size
PINK1 modulator: modulators of PINK1 expression; AID 624263; PINK1 immunofluorescence, high-content cytometry, 24 h; actives 0.2% (n = 410,000); Potency, µM (highest dose often 76.6 µM), without a hit: at the highest dose activation (PINK1 increase), hits mostly activators; active means well fitted activation curve with a large enough effect; inconclusive means small, poorly fitted or top-dose-only effect; cell line not stated here; further: % of control where 0% means no effect; nearly all actives have a fitted effect of over 65% in size
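Fluorescence from anti-PINK1 antibody, together with nuclear and cell stains, was scanned on a laser-scanning cytometer. Before staining, stable-line cells were incubated 24 hours with compounds at 5 concentrations; primary antibody 12 h at 10 degrees C.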
KB-V1 cytotox: kills drug-selected multidrug resistant KB-V1 cells; KB-V1 MDR cells viability, CellTiter-Glo, 72 h; Potency, µM (top dose mostly 46.1 µM), usual class: cytotoxic; actives 3.4% (n = 400,000); further: on the % scale 0 is the no-effect control and ±100 the full control effect; nearly all actives have a fitted effect of over 60% in size
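Compound-treated KB-V1 multidrug-resistant cells, 72 h, 37 degrees C; viability by CellTiter-Glo. Fitted qHTS curves give the values.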
Starred values were filed as active, the others as inactive; i = inactive; u = inconclusive; x = no result given; [ ] = another dose, or the depositor's remark. Unless noted, the call rests on the fitted dose curve; in most records, active means well fitted curve in the direction sought with a large enough effect; inconclusive means small, poorly fitted or top-dose-only effect, or another doubt; inactive means no such curve, though single readings can be large; an effect the other way counts as inactive or inconclusive. Potency means the concentration at half of the fitted maximal effect.

SMILES	SW480 rereplic	12-LOX inh	KB-3-1 tox	MCF10A rerep	PINK1 modulator	KB-V1 cytotox
O=C(Nc1ccc2oc(-c3ccccc3Cl)nc2c1)c1cncc(Br)c1	u	0.0%	u	16.4µM*	u	5.17µM*
Clc1ccccc1C1(c2ccnc(NCCc3ccncc3)n2)CCNCC1	x	25.7%	x	x	x	x
CCOC(=O)C1CCN(Cc2cc(=O)oc3ccc(O)cc23)CC1	x	11.3%	x	x	x	x
COc1ccc(-c2csc3ncnc(N4CCN(c5ccccc5[N+](=O)[O-])CC4)c23)cc1	u	x	x	16.4µM*	0.8%	x
O=C(Nc1ccc2c(c1)OCCO2)c1ccco1	-9.3%	2.3%	i	1.6%	11.2µM*	i
CCCCc1c(-c2ccccc2Br)ncn1CCc1ccccc1OC	x	u	u	x	u	14.6µM*
N#Cc1ccc(/C=N/NC(=O)c2cc(-c3cccs3)nc3ccccc23)cc1	u	u	u	20.6µM*	3.5%	i
CCC(C)C(=O)Nc1ccc(-c2nc3ccccc3o2)cc1 (stereo unspecified)	x	27.5%	x	x	x	x
Nc1n[nH]c(CC(=O)N(Cc2ccccc2)C2(C(=O)Nc3ccccc3)CCCCC2)n1	x	46.6%	x	x	x	x
CCOC(=O)[C@@H]1[C@H]2COc3cc(OC)ccc3[C@@H]2N2C(=O)N(c3ccc(C(F)(F)F)cc3)C(=O)[C@@]12C	-3.6%	-0.2%	i	-6.0%	1.1%	i
O=C1OCCN1C(=O)[C@H]1[C@H](c2ccc([N+](=O)[O-])cc2)C(c2cccc(Cl)c2)=NN1c1ccc(Br)cc1	-6.7%	u	i	-3.2%	1.7%	i
Cc1nn(-c2nc3c(c(=O)n(CC(N)=O)c(=O)n3C)n2CCc2ccccc2)c(C)c1C	x	-8.2%	x	x	x	x
CCOC(=O)c1nnc(-c2ccccc2)nc1Sc1ccccc1Cl	u	0.0%	u	6.51µM*	-3.0%	i
O=C(CSc1nc(Cl)nc2nc[nH]c12)NCCc1ccc(O)cc1	x	-3.0%	x	x	x	x
O=C(NCCN1CCOCC1)NC1(C(F)(F)F)Oc2ccc(Cl)cc2O1 (stereo unspecified)	8.8%	u	4.61µM*	19.8%	-2.4%	u
COc1cccc(/C=N/n2c(C3CCCCC3)n[nH]c2=S)c1O	-9.8%	20µM*	i	-8.8%	-1.2%	i
CCc1nn2cc(C(=O)c3cc(C)ccc3O)cnc2c1-c1ccc(F)cc1	-1.4%	-17.5%	i	18.4µM*	7.3%	u
O=c1c2ccccc2nc(N/N=C/c2c(O)ccc3ccccc23)n1O	u	u	u	3.26µM*	-1.3%	i
COc1ccc(CNC(=S)N/N=C/c2ccc(O)c(OC)c2)cc1	-7.1%	31.6µM*	i	u	u	i
COCC1CN(C)CC12CCN(S(=O)(=O)c1ccc(C#N)cc1)CC2 (stereo unspecified)	x	12.0%	x	x	x	x
O=C(N/N=C/c1ccccn1)c1ccc(Cl)cc1	4.11µM*	485.2%	i	u	2.6%	i
CCSc1nnc(NC(=O)c2ccc(C)o2)s1	-2.2%	-7.1%	i	1.5%	-2.8%	18.4µM*
O=C(Nc1nc2cc3c(cc2s1)OCCCO3)c1cc(Br)ccc1Cl	x	-1.6%	x	x	x	x
Cc1ccc(S(=O)(=O)N2CCN(Cc3ccccc3C(F)(F)F)CC2)cc1	-6.7%	1.12µM*	i	15.7%	-2.6%	u
Cc1ccc(NC(=O)/C=C/c2cccs2)c([N+](=O)[O-])c1	20.6µM*	-20.8%	u	u	4.7%	5.8µM*
SMILES	SW480 rereplic	12-LOX inh	KB-3-1 tox	MCF10A rerep	PINK1 modulator	KB-V1 cytotox
Cc1cccc(NC(=S)N2CCn3cccc3C2c2cccnc2)c1 (stereo unspecified)	-5.5%	-1.7%	i	-1.5%	-1.0%	16.4µM*
O=c1c2ccccc2nc(N/N=C/c2ccc(O)cc2)n1O	-2.0%	113.6%	i	u	-0.7%	i
CC(=O)Nc1ccc(S(=O)(=O)N(CCCN2CCOCC2)Cc2cccs2)cc1	7.2%	-16.3%	i	1.16µM*	5.9%	i
O=C(COc1ccc(C(=O)c2ccccc2)cc1)OCCOc1cccc(Cl)c1	x	-20.0%	x	x	x	x
CCc1ccc2oc(C(=O)Nc3cccnc3)c(C)c2c1	u	x	u	23.3%	0.7%	u
Cc1ccccc1Cn1cc(-c2ccncc2)cc1C(=O)N1CCCC(C)C1 (stereo unspecified)	x	40.5%	x	x	x	x
Cn1c(=O)c2c(nc(NCCc3ccccc3)n2Cc2ccc(F)cc2)n(C)c1=O	6.6%	-7.6%[57.4 µM]	u	25.8%	-0.7%	4.11µM*
O=C(COC(=O)CCc1nc2ccccc2s1)Nc1ccc([N+](=O)[O-])cc1C(F)(F)F	x	-3.7%	x	x	x	x
CC(=O)c1c(C)[nH]c(C(=O)NC2CCCCC2)c1C	-4.8%[9.22 µM]	0.0%	i	-11.0%	-1.2%	i
CCOCCCNC1=C(Cl)C(=O)c2ccccc2C1=O	u	0.0%	u	u	0.4%	i
CCOC(=O)c1sc(NC(C)C)nc1C(F)(F)F	x	-9.3%	x	x	x	x
Cc1cc(O)c(NC(=S)NC(=O)c2ccc(-c3ccc(Cl)cc3)o2)cc1C	11.6%	u	i	16.4µM*	1.1%	i
Cc1cccc(C(=S)N2CCOCC2)n1	-21.1%	-25.2%	i	3.9%	0.9%	i
Cc1ccncc1-c1c(C)nn2c1N(Cc1cccc(OC(F)(F)F)c1)CCC2	x	-24.4%[176 µM]	x	x	x	x
Cc1cc(/C=N/NC(N)=S)c(C)n1-c1ccc(Cl)cc1	u	u	i	8.2µM*	0.8%	i
Cc1ccccc1-n1cnnc1SCCC(=O)Nc1ccc(S(=O)(=O)N(C)C)cc1	x	8.4%	x	x	x	x
COC(=O)C1=CN(C2CC2)C=C(C(=O)OC)C1c1ccc(C(F)(F)F)cc1	u	-1.2%	i	u	2.1%	i
Cc1ccc(C(=O)NC(=S)Nc2ccccc2N2CCCC2)cc1[N+](=O)[O-]	0.1%	u	i	2.59µM*	6.3%	i
CC(C)n1c(=S)[nH]c2scc(-c3cccs3)c2c1=O	-2.3%	u	i	6.51µM*	0.8%	i
CS(=O)(=O)c1ccc(OCCCN2CCC(C(O)(c3ccccc3)c3ccccc3)CC2)cc1	x	0.9%	x	x	x	x
CC(C)C[C@H](NC(=O)c1nc[nH]c1C(=O)N1CCN(c2ccccc2)CC1)C(=O)OCc1ccccc1	1.2%[9.22 µM]	8.3%	i	11.6µM*	0.4%	i
O=C(Nc1ccc(Cl)c([N+](=O)[O-])c1)C(NCCCO)c1ccccc1 (stereo unspecified)	-0.7%	0.2%	i	u	0.1%	i
